Values without a mark were called inactive. Records with an inconclusive call do not appear. Calls of active or inactive are those of the source. Unless noted, the call rests on the fitted dose curve.

The nature of assay [1]: Nuclear factor erythroid 2-related factor 2/antioxidant responsive element (Nrf2/ARE) small molecule agonists: luciferase reporter gene qHTS assay in human keratinocytes (AID 1919969). Further: nearly all actives have a fitted effect of over 35% in size. Further: potency means the concentration at half of the fitted maximal effect.
The target in assay [2] is KiSS-1 receptor (Homo sapiens) (UniProt Q969F8). Briefly: Human kisspeptin (KISS1R) small molecule agonists, calcium flux assay in KISS1R-HEK293 cells (AID 1920064; active means well fitted activation curve with a large enough effect in the repeat runs). The method, boiled down:
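Cell line: HEK293, stable human KISS1R. Dye loading 1 h at 37 C after 18 h culture. Read: kinetic fluorescence, 480/540 nm, 3 min at 1 s intervals.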
For orientation: A change in cytosolic calcium serves as a functional read-out for many receptors and channels.

Assay [3] in a line: G protein-coupled receptor (GPCR) small molecule agonists, calcium flux assay: HEK293 wild type cell line counter screen (AID 1920065). In short, it runs like this:
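Tox21 10K compounds, 15 concentrations each in triplicate, pin-transferred in DMSO onto dye-loaded cells; kinetic read at 480/540 nm for 3 min, 1 s intervals.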

A short description of assay [4]: p53 small molecule agonists, cell-based qHTS assay with human liver microsomes (AID 1963577).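 Further: p53 response element beta-lactamase reporter cells with liver microsomes plus NADPH.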 In short, it runs like this:
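16 h, 37 C exposure of p53RE-bla cells to compounds with human liver microsomes and NADPH (0.5 mg/mL final each); detection via LiveBLAzer mixture, 2 h dark at room temperature.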
On the technique in general: qHTS replaces the single test concentration by a dilution series.

Assay [5] is described as follows: p53 small molecule agonists, cell-based qHTS assay with rat liver microsomes (AID 1963578). In short, it runs like this: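 With rat liver microsomes and NADPH present (0.5 mg/mL final each), p53RE-bla cells are treated with compound for 16 h at 37 C. LiveBLAzer detection mixture is then applied for 2 h at room temperature in the dark.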
Assay [6] can be described thus: p53 small molecule agonists, cell-based qHTS assay with human liver microsomes: qHTS cell viability counter screen (AID 1963579). Further: nearly all actives have a fitted effect of over 45% in size. Further: potency means the concentration at half of the fitted maximal effect. The method, boiled down:
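In this multiplexed counter screen, the reporter plates were subsequently treated with CellTiter-Glo so that cell viability, reflected by luminescence, could be recorded for p53RE-bla cells dosed 16 h with compounds under microsomal activation (HLM and NADPH).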

Assay [7] is described as follows: p53 small molecule agonists, cell-based qHTS assay with rat liver microsomes: qHTS cell viability counter screen (AID 1963580). Further: nearly all actives have a fitted effect of over 45% in size. The method, boiled down:
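Cytotoxicity counter screen: intracellular ATP measured by CellTiter-Glo luminescence in the same wells as the beta-lactamase reporter read, on HCT-116 p53RE-bla cells exposed 16 h at 37 C to compounds with rat liver microsomes and NADPH, each 0.5 mg/mL final.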

Assay [8] has as its target 5-hydroxytryptamine receptor 2A (Homo sapiens) (UniProt P28223). Briefly: 5-hydroxytryptamine receptor 2A (HTR2A) small molecule agonists, cell-based qHTS assay (AID 1963587). Further: nearly all actives have a fitted effect of over 30% in size. Further: potency means the concentration at half of the fitted maximal effect. In short, it runs like this: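 CHO cells stably expressing human HTR2A, plated 18 h, loaded with calcium dye 1 h at 37 C. Agonist mode: compounds added and intracellular calcium fluorescence recorded kinetically for 2 min at 1 sec intervals.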

The target in assay [9] is Muscarinic acetylcholine receptor M1 (Homo sapiens) (UniProt P11229). Briefly: Cholinergic receptor muscarinic 1 (CHRM1) small molecule antagonists, cell-based qHTS assay (AID 1963588). Further: nearly all actives have a fitted effect of over 40% in size. Further: potency means the concentration at half of the fitted maximal effect. The method, boiled down: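 Compounds were tested at 15 concentrations in three independent runs. Dye-loaded CHRM1-CHO cells were exposed 5 min at room temperature before stimulation by acetylcholine added at 50nM. Intracellular calcium was read kinetically on FDSS for 3 min.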
Sequence of Muscarinic acetylcholine receptor M1 (Homo sapiens) (P11229 whole entry, looked up): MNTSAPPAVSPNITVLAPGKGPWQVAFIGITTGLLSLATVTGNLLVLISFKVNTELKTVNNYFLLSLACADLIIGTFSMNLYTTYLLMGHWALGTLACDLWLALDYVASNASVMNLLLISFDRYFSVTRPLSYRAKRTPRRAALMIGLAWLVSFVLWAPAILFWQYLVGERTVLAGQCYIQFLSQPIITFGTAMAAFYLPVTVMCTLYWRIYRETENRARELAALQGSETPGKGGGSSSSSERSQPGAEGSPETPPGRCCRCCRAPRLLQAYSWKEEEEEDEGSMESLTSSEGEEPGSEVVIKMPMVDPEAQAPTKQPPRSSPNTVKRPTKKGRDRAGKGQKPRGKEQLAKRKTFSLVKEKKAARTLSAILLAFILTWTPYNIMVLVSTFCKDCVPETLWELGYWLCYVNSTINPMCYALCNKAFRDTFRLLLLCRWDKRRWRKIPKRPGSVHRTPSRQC

Assay [10] shares this target. Briefly: Cholinergic receptor muscarinic 1 (CHRM1) small molecule agonists, cell-based qHTS assay (AID 1963589). Further: nearly all actives have a fitted effect of over 35% in size. The method, boiled down:
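Homogeneous fluorescence calcium flux, agonist mode. Human M1-expressing CHO cells; compound dosed at 15 concentrations, three independent runs; signal sampled every 1 sec.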

Assay [11] can be described thus: cAMP Responsive Elements (CRE) small molecule agonists, cell-based qHTS assay (AID 1963590). Further: potency means the concentration at half of the fitted maximal effect. The method, boiled down:
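HEK 293T cells stably bearing CRE-bla were plated at 2,000 cells per well and rested 18 h. Compounds, positive controls or DMSO were added for 3 h at 37 C. LiveBLAzer B/G substrate was then loaded for 2 h at room temperature.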

Assay [12] is described as follows: cAMP Responsive Elements (CRE) small molecule antagonists, cell-based qHTS assay (AID 1963591; active means well fitted inhibition curve with a large enough effect in the signal ratio in the repeat runs, not every such curve was filed as active; the % refers to the signal ratio). The method, boiled down: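 First, CRE-bla HEK293T cells settled 18 h at 37 C. Next, compound and 0.25 uM final NKH477 were applied for 3 h. Last, LiveBLAzer B/G substrate was loaded for 2 h at room temperature.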
Assay [13] deals with Beta-2 adrenergic receptor (Homo sapiens) (UniProt P07550). Briefly: Adrenergic beta2 receptor (ADRB2) small molecule antagonists, cell-based qHTS assay (AID 1963592). Further: nearly all actives have a fitted effect of over 50% in size. Further: potency means the concentration at half of the fitted maximal effect. In short, it runs like this: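 Assay format: CHO-ADRB2 cells, 18-20hr seeding at 37C/5% CO2, then compound plus 1nM isoproterenol agonist mix for 0.5hr RT. Homogeneous time-resolved fluorescence cAMP detection after 1hr, expressed as 665/615 nm ratio.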
Sequence of Beta-2 adrenergic receptor (Homo sapiens) (P07550 whole entry, looked up): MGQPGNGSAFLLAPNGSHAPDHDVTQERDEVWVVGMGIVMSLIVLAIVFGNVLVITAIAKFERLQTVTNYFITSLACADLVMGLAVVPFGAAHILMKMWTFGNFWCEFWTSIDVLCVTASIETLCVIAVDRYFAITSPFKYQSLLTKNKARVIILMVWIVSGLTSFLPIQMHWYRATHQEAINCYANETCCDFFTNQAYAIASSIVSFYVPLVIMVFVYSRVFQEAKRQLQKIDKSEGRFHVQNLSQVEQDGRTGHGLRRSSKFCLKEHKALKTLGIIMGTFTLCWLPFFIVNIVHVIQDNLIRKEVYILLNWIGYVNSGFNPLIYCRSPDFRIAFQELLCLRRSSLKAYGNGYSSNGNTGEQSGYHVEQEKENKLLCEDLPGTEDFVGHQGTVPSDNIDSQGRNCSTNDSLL

Assay [14] addresses D(2) dopamine receptor (Homo sapiens) (UniProt P14416). Briefly: Dopamine D2 receptor (DRD2) small molecule agonists, cell-based qHTS assay (AID 1963594). Further: nearly all actives have a fitted effect of over 35% in size. The method, boiled down: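 HEK293 cells stably expressing human DRD2, pre-treated with PDE inhibitor Ro20-1724 (0.1 mM final) and compound 10 min at room temperature, then stimulated with NKH477 (200nM […]) for 30 min. cAMP read by HTRF (665/620 nm).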

Assay [15] addresses Gonadotropin-releasing hormone receptor (Homo sapiens) (UniProt P30968). Briefly: Human gonadotropin-releasing hormone receptor (GnRHR) small molecule agonists, calcium flux assay in GnRHR-HEK293 cells (AID 1920063). Further: nearly all actives have a fitted effect of over 35% in size. The method, boiled down: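 Compounds dissolved in DMSO are pin-transferred onto dye-loaded GnRHR-HEK293 cells, which were seeded 18 h before at 37 C/5% CO2. Calcium signal is read as fluorescence intensity at 1 s intervals for 3 min.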

The nature of assay [16]: p53 small molecule agonists, cell-based qHTS assay: qHTS cell viability counter screen (AID 1963581). Further: nearly all actives have a fitted effect of over 45% in size. Further: potency means the concentration at half of the fitted maximal effect. The method, boiled down:
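ATP content measured by luminescence in HCT-116 p53RE-bla cells treated 16 h at 37 C, same wells as the reporter screen.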

In assay [17] the target is Beta-2 adrenergic receptor (Homo sapiens) (UniProt P07550). Briefly: Adrenergic beta2 receptor (ADRB2) small molecule agonists, cell-based qHTS assay (AID 1963593).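 Further: CHO cells stably overexpressing human ADRB2.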 The method, boiled down: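 CHO cells stably over-expressing ADRB2 were plated overnight at 37C, then dosed with compounds plus a stimulation mix containing 100uM IBMX and 25uM Ro-20-1724 for 0.5hr at room temperature. cAMP was measured by HTRF competition, 1hr.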

Assay [18] addresses D(2) dopamine receptor (Homo sapiens) (UniProt P14416). The experiment in a line: Dopamine D2 receptor (DRD2) small molecule antagonists, cell-based qHTS assay (AID 1963595; active means well fitted inhibition curve with a large enough effect in the signal ratio in the repeat runs, with a control signal flat; the % refers to the signal ratio; further: potency means the concentration at half of the fitted maximal effect). In short, it runs like this: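 HEK293 cells stably expressing DRD2, preincubated with 0.1 mM Ro20-1724 and compounds 10 min, were stimulated with 200 nM NKH477 plus 12 nM quinpirole for 30 min at room temperature; cAMP measured by HTRF (665/620 nm).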

A short description of assay [19]: p53 small molecule agonists, cell-based qHTS assay (AID 1963582; active means well fitted activation curve with a large enough effect in the signal ratio in the repeat runs, not every such curve was filed as active; the % refers to the signal ratio). The method, boiled down:
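16 h compound exposure (37 C) of p53 response element–bla cells, preceded by 5 h recovery at 37 C/5% CO2; read-out via LiveBLAzer B/G FRET substrate, 2 h RT, fluorescence intensity.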

The target of assay [20] is 5-hydroxytryptamine receptor 2A (Homo sapiens) (UniProt P28223). Briefly: 5-hydroxytryptamine receptor 2A (HTR2A) small molecule antagonists, cell-based qHTS assay (AID 1963586). Further: nearly all actives have a fitted effect of over 45% in size. Further: potency means the concentration at half of the fitted maximal effect. In short, it runs like this:
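CHO cells stably expressing human HTR2A were plated for 18 h at 37 C, then loaded with calcium dye for 1 h. Compounds were preincubated 5 min at room temperature before DOI (4 nM solution) was added. Kinetic fluorescence was read for 3 min.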

Sequence of Gonadotropin-releasing hormone receptor (Homo sapiens) (P30968 whole entry, looked up): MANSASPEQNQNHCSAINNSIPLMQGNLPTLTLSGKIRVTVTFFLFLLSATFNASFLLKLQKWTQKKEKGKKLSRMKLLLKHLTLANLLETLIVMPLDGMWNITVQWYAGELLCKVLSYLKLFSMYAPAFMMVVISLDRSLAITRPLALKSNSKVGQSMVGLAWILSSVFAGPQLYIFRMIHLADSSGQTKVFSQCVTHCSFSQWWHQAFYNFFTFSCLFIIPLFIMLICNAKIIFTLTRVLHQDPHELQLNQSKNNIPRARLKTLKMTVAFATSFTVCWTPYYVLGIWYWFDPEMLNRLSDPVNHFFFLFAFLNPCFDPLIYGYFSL
Sequence of 5-hydroxytryptamine receptor 2A (Homo sapiens) (P28223 whole entry, looked up): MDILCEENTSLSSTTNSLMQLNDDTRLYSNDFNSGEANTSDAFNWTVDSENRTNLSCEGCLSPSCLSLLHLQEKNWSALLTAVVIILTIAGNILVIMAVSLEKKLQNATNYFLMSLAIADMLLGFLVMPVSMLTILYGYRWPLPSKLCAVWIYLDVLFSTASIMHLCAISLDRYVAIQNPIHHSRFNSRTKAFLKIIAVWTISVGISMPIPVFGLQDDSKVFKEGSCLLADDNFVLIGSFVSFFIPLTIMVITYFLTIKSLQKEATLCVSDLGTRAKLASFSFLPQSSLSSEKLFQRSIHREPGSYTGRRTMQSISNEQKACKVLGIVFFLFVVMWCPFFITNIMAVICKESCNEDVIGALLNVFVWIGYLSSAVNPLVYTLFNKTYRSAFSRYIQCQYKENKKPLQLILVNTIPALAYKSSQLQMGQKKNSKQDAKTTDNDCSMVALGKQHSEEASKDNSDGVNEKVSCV
Sequence of D(2) dopamine receptor (Homo sapiens) (P14416 whole entry, looked up): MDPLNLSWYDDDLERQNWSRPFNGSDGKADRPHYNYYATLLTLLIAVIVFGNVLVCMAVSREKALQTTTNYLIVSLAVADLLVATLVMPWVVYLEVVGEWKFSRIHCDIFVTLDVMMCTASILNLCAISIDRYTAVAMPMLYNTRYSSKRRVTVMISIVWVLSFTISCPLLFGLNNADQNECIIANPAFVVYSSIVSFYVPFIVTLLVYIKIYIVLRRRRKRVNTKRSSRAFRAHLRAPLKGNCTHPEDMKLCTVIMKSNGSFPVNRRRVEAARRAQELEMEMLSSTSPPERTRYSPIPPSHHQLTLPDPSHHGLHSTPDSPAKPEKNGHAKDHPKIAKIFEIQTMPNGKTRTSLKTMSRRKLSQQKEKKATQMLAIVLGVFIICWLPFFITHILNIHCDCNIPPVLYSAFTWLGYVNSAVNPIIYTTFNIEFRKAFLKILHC
Sequence of KiSS-1 receptor (Homo sapiens) (Q969F8 whole entry, looked up): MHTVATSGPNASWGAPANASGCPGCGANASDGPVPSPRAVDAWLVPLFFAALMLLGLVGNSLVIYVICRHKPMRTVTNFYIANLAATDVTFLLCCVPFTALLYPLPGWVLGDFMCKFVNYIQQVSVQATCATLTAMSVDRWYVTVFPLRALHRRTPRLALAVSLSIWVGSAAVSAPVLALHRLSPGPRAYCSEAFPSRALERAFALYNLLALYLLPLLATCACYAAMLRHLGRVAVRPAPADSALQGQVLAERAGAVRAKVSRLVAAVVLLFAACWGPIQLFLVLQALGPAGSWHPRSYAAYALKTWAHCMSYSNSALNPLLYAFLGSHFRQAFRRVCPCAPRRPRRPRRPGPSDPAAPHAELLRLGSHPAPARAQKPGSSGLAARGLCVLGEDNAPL

With `Cc1ccc(O)c(O)c1`, in assay [1], the Potency was 66.6 µM (active). Moreover, the Potency entry in [2], in [3], in assay [4], in [5], in [6] and in [7] was “inactive” in each case. Further, the Potency result in [8], in assay [9], in assay [10], in assay [11], in assay [12] and in assay [13] was “inactive” in each case. Also, in assay [14], the Potency entry was “inactive”.
Regarding `Clc1ccc(Cn2c(CN3CCCC3)nc3ccccc32)cc1`, in [1], the Potency is 33.5 µM (active). For the same compound, the Potency entry in [15], in [4], in assay [5], in [6], in assay [7] and in [16] was “inactive” throughout. Moreover, the Potency entry in [10], in assay [13], in assay [17], in assay [14] and in assay [18] was “inactive” throughout.
With `CC(C)COCC(CN(Cc1ccccc1)c1ccccc1)N1CCCC1` (centres undefined), the Potency entry in [1], in [2], in assay [3], in [4], in [5] and in assay [6] was “inactive” throughout. For the same compound, the Potency entry in [7], in assay [19], in [9], in assay [10] and in assay [14] was “inactive” each time. The Potency in assay [20] is 6.5 µM (active); in assay [8] it was 19 µM (active); in assay [13] it was 26.6 µM (active); in [18], 29.8 µM (active).
Take `Cc1nc(Nc2ncc(C(=O)Nc3c(C)cccc3Cl)s2)cc(N2CCN(CCO)CC2)n1`: the Potency entry in assay [1], in assay [15], in assay [3], in assay [4], in assay [5] and in assay [7] was “inactive” throughout. Further, the Potency entry in assay [19], in assay [20], in assay [8], in assay [9], in assay [10] and in assay [12] was “inactive” each time. Besides, the Potency entry in assay [13], in assay [17] and in assay [18] was “inactive” throughout. Moreover, in assay [11], the Potency is 0.841 µM (active).
Turning to `CC=O`, the Potency result in [1], in [15], in assay [3], in assay [4], in assay [5] and in assay [20] was “inactive” in each case. Moreover, the Potency entry in [10], in assay [13], in [14] and in assay [18] was “inactive” in each case. Also, the Potency is 47.9 µM (active) in assay [6] and 3.5 µM (active) in assay [9].
For `CN(C)CCCN1c2ccccc2Sc2ccc(C(F)(F)F)cc21`, the Potency entry in assay [1], in assay [15], in assay [3], in assay [5], in assay [6] and in assay [7] was “inactive” in each case. Also, the Potency result in assay [16], in assay [9], in [10], in assay [12], in assay [13] and in [14] was “inactive” throughout. The Potency in [18] was 0.0596 µM (active).
Turning to `C=CC(=C)CCC=C(C)C`, the Potency in assay [1] is 68.6 µM (active). Also, the Potency result in assay [2], in assay [3], in assay [4], in [5], in assay [6] and in [7] was “inactive” in each case. The Potency entry in assay [16], in [19], in [20], in [9], in [10] and in [11] was “inactive” each time. Besides, the Potency result in assay [12], in [13], in assay [17], in assay [14] and in assay [18] was “inactive” in each case.
For `CC(C)=CCNc1ncnc2c1ncn2[C@@H]1O[C@H](CO)[C@@H](O)[C@H]1O`, the Potency in [1] is 7.5 µM (active); in assay [18], 9.44 µM (active). Also, the Potency result in assay [2], in assay [3], in assay [4], in assay [5], in assay [6] and in assay [7] was “inactive” throughout. For the same compound, the Potency result in assay [20], in [10] and in assay [13] was “inactive” each time.
Regarding `C[C@H]1O[C@@H](O[C@H]2CC[C@@]3(C)[C@H](CC[C@@H]4[C@@H]3C[C@@H](O)[C@]3(C)[C@@H](C5=CC(=O)OC5)CC[C@]43O)C2)C[C@H](O)[C@@H]1O[C@H]1C[C@H](O)[C@H](O[C@H]2C[C@H](O)[C@H](O[C@@H]3O[C@H](CO)[C@@H](O)[C@H](O)[C@H]3O)[C@@H](C)O2)[C@@H](C)O1`, the Potency in [1] is 0.531 µM (active); in assay [16], 0.251 µM (active). For the same compound, the Potency result in assay [15], in assay [3], in assay [5], in [6], in assay [20] and in assay [8] was “inactive” each time. Further, the Potency entry in assay [9], in [10], in assay [13], in assay [17], in assay [14] and in [18] was “inactive” in each case.
Turning to `COc1ccc(C(=O)c2ccc(C)cc2)c(O)c1`, in [1], the Potency is 31 µM (active). Also, the Potency entry in assay [15], in [3], in [4], in [5], in [6] and in [7] was “inactive” in each case. Besides, the Potency entry in [16], in assay [20], in assay [8], in assay [9], in [10] and in assay [12] was “inactive” throughout. Moreover, the Potency result in assay [13], in assay [17], in [14] and in assay [18] was “inactive” throughout.
As for `COc1cc2nc(N3CCN(C(=O)C4COc5ccccc5O4)CC3)nc(N)c2cc1OC` (centres undefined), the Potency entry in assay [1], in assay [15], in assay [3], in [4], in assay [5] and in [6] was “inactive” in each case. In addition, the Potency result in assay [7], in [16], in [19] and in assay [18] was “inactive” throughout. Besides, the Potency in assay [13] was 26.6 µM (active).
For the compound `CCCCCc1ccc(O)cc1`, the Potency in assay [1] was 34.4 µM (active). The Potency entry in assay [15], in [3], in [5], in [16], in [19] and in assay [20] was “inactive” throughout. In addition, the Potency entry in [13], in assay [17], in assay [14] and in [18] was “inactive” in each case.

The values are drawn from PubChem BioAssay (Tox21).
